# Activity calls are given as the source filed them.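 Rule for the calls: active = average half-effect concentration of 10 µM or less in every one of the four cell panels; inactive = the rest.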
# Tested on: H9c2
# Assay: cardiomyocyte survival under oxidative or metabolic stress – cell-based, panel, H9c2 and HL-1, H2O2, 2-deoxyglucose, ATP luminescence, SAR follow-up (AID 651642)
# Conditions: H9c2/HL-1 cardiomyocyte 2-deoxyglucose damage, mean of runs, with 2-deoxyglucose
row,SMILES,outcome
1,CCOC(=O)c1cccc(NC(=O)c2cc(-c3cc(OC)c(OC)c(OC)c3)nc3cc(Cl)ccc23)c1,inactive
2,CCOC(=O)c1cccc(NC(=O)c2cc(-c3cc(OC)c(OC)c(OC)c3)nc3ccc(F)cc23)c1,inactive
3,CCOC(=O)c1cccc(NC(=O)c2cc(-c3cc(OC)c(OC)c(OC)c3)nc3ccc(Br)cc23)c1,inactive
4,CCOC(=O)c1cccc(NC(=O)c2cc(-c3cc(OC)c(OC)c(OC)c3)nc3c(Cl)cccc23)c1,inactive
5,COc1ccc2c(c1OC)C(=O)N1c3ccccc3C(=O)N(Cc3ccc(F)cc3)C21 (configuration not stated),inactive
6,COc1cc(-c2cc(C(=O)NCC(=O)Nc3cccc(C(C)=O)c3)c3cc(F)ccc3n2)cc(OC)c1OC,active
7,COc1ccc2c(c1OC)C(=O)N1c3ccccc3C(=O)N(Cc3ccccc3Cl)C21 (configuration not stated),inactive
8,COc1cccc(CNC(=O)CNC(=O)c2cc(-c3cc(OC)c(OC)c(OC)c3)nc3ccccc23)c1,inactive
9,COc1cc(-c2cc(C(=O)Nc3cccc(C#N)c3)c3ccccc3n2)cc(OC)c1OC,inactive
10,COc1cc(-c2cc(C(=O)Nc3cccc(C(C)=O)c3)c3ccccc3n2)cc(OC)c1OC,inactive
11,COc1cc(-c2cc(C(=O)Nc3cccc(C(=O)O)c3)c3ccccc3n2)cc(OC)c1OC,inactive
12,COc1ccc2c(c1OC)C(=O)N1c3ccccc3C(=O)N(Cc3ccc(C)cc3)C21 (configuration not stated),inactive
13,COc1cc(-c2cc(C(=O)NCC(=O)Nc3cccc(C(C)=O)c3)c3cc(Br)ccc3n2)cc(OC)c1OC,active
14,COc1ccc2c(c1OC)C(=O)N1c3ccccc3C(=O)N(Cc3cccc(Cl)c3Cl)C21 (configuration not stated),active
15,COc1cc(-c2cc(C(=O)Nc3cccc(C(C)=O)c3)c3ccc(Cl)cc3n2)cc(OC)c1OC,inactive
16,COc1cc(-c2cc(C(=O)Nc3cccc(C(=O)Nc4ccccc4)c3)c3ccccc3n2)cc(OC)c1OC,active

row,SMILES,outcome
1,CCOC(=O)c1cccc(NC(=O)c2cc(-c3cc(OC)c(OC)c(OC)c3)nc3ccc(OC)cc23)c1,inactive
2,CCOC(=O)c1cccc(NC(=O)c2cc(-c3cc(OC)c(OC)c(OC)c3)nc3ccc(Cl)cc23)c1,inactive
3,COc1ccc2nc(-c3cc(OC)c(OC)c(OC)c3)cc(C(=O)NCC(=O)Nc3cccc(C(C)=O)c3)c2c1,active
4,COc1ccccc1CN1C(=O)c2ccccc2N2C(=O)c3c(ccc(OC)c3OC)C12 (configuration not stated),inactive
5,COc1ccc2c(c1OC)C(=O)N1c3ccccc3C(=O)N(Cc3cccc(C)c3)C21 (configuration not stated),inactive
6,COc1cc(-c2cc(C(=O)NCC(=O)Nc3cccc(C(C)=O)c3)c3cccc(Cl)c3n2)cc(OC)c1OC,inactive
7,CCOC(=O)c1cccc(NC(=O)CNC(=O)c2cc(-c3cc(OC)c(OC)c(OC)c3)nc3ccc(F)cc23)c1,active
8,COc1cc(-c2cc(C(=O)NCC(=O)Nc3ccc(C(C)=O)cc3)c3cc(C)ccc3n2)cc(OC)c1OC,active
9,COc1cc(-c2cc(C(=O)Nc3cccc(C(N)=O)c3)c3ccccc3n2)cc(OC)c1OC,inactive
10,COc1cc(-c2cc(C(=O)Nc3cccc(C(=O)N4CCOCC4)c3)c3ccccc3n2)cc(OC)c1OC,inactive
11,COc1cc(-c2cc(C(=O)Nc3cccc(C(C)=O)c3)c3cccc(Cl)c3n2)cc(OC)c1OC,inactive
12,COc1cc(-c2cc(C(=O)NCC(=O)Nc3cccc(C(C)=O)c3)c3ccccc3n2)cc(OC)c1OC,active
13,CCOC(=O)c1cccc(NC(=O)c2cc(-c3cc(OC)c(OC)c(OC)c3)nc3ccccc23)c1,inactive
14,COC(=O)CNC(=O)c1cccc(NC(=O)c2cc(-c3cc(OC)c(OC)c(OC)c3)nc3ccccc23)c1,active
15,COc1cc(-c2cc(C(=O)Nc3cccc(C(C)=O)c3)c3cc(F)ccc3n2)cc(OC)c1OC,inactive
16,COc1ccc2nc(-c3cc(OC)c(OC)c(OC)c3)cc(C(=O)Nc3cccc(C(C)=O)c3)c2c1,inactive

# From PubChem BioAssay AID651642 (Sanford-Burnham Center for Chemical Genomics, 2012)
